In the OligoGym collection one finds sensor-assay potency score (higher = more potent) data, which are given here for 15 sequences.
Note: reference of the scale not given here.

The first assay addresses LEKR1. Briefly: pooled miR-30 sensor sort-seq; sequence = guide strand. As to conditions: shRNA.
Take TTTCCTTTGAATTAGATTCTTC: the sensor-assay potency score (higher = more potent) is 0.113.
On to TATACTTTTGGATTACATCTTG, for which the sensor-assay potency score (higher = more potent) was -0.0779.
Take TTAGATTCTTCAGTGTACCGAG: the sensor-assay potency score (higher = more potent) came out at 0.595.

Another assay addresses LENG8. Described as above. As to conditions: shRNA.
TTGTCCTTCATGAAGACGTTGC registered a sensor-assay potency score (higher = more potent) of -0.437.
As for TAAATTTACAACCCAAGTCCAC, the sensor-assay potency score (higher = more potent) was -0.679.
TTCTTCAGCTCTCGCTCCGGGT gave a sensor-assay potency score (higher = more potent) of -0.923.
TTGAGCAGCTTTTCCGTGCGGT displayed a sensor-assay potency score (higher = more potent) of 0.289.
Turning to TAGTCCTGCTTCTCTTTCCAGT, the sensor-assay potency score (higher = more potent) was -0.999.
For TTGTACTGCTGGTACCACTGGT, the sensor-assay potency score (higher = more potent) worked out at 0.0135.
Consider TGTACTGAGAAGACCAATCTGT, for which the sensor-assay potency score (higher = more potent) was 0.223.
TTCTCGTGTGAGGTATGCCAGC returned a sensor-assay potency score (higher = more potent) of -1.1.
Regarding TTCATGGTCACCCTTCTCCAAG, the sensor-assay potency score (higher = more potent) is -1.23.
Regarding TACACCTCCACCGTGAACTCGG, the sensor-assay potency score (higher = more potent) is -0.419.
The same measure, in the same setting: next, TCCACCGTGAACTCGGTGCGGA: -1.28; TGTTGAACTTGAGACCTCCAGT: -0.589.
